# Data published in the supplement of paper PMC13380429.
# Test system: Vero E6 infected with SARS-CoV-2
# Assay: SARS-CoV-2 infection rate relative to infected DMSO; higher = more infection, active = 60 or less
# Conditions: 24 h
row,Compound,SARS-CoV-2 infection rate
1,COc1cc2c(N3CCN(C(=O)Nc4ccc(OC(C)C)cc4)CC3)ncnc2cc1OCCCN1CCCCC1 [tandutinib] (10 µM),95.5% (inactive)
2,CC1(C)Oc2ccc(C#N)cc2[C@@H](N2CCCC2=O)[C@@H]1O [levcromakalim] (10 µM),97% (inactive)
3,C#Cc1cncc([C@@H]2CCCN2C)c1 [altinicline] (10 µM),98.5% (inactive)
4,C/C=C(/C(=C/C)c1ccc(O)cc1)c1ccc(O)cc1 [dienestrol] (10 µM),96% (inactive)
5,CC(C)(CCCCCC(O)CCCCCC(C)(C)C(=O)O)C(=O)O [bempedoic-acid] (10 µM),110% (inactive)
6,N#Cc1ccc(C(c2ccc(C#N)cc2)n2cncn2)cc1 [letrozole] (10 µM),102% (inactive)
7,CN(NC(=O)CC(=O)NN(C)C(=S)c1ccccc1)C(=S)c1ccccc1 [elesclomol] (10 µM),19.5% (active)
8,Cc1ccc2c(c1)=C(c1ccccc1)C(C1=NN(C(=O)CCC(=O)O)C(c3ccc(Br)cc3)C1)C(=O)N=2 (stereo unspecified) (10 µM),104% (inactive)
9,Cc1cc(-c2ccc(CC(=O)Nc3ccc(-c4cccnc4)cc3)cc2)ccn1 (10 µM),75.5% (inactive)
10,O=C(CCCN1CCC2(CC1)C(=O)NCN2c1ccccc1)c1ccc(F)cc1 [spiperone] (10 µM),22% (active)
11,O=C(CCCCCCNC(=O)c1cnc(N(c2ccccc2)c2ccccc2)nc1)NO (0.833333 µM),106% (inactive)
